# In the library only some 0.9% were active in any assay of this set; here they are far more common.
# gsp ag: activates gsp, the McCune-Albright syndrome mutation. gsp mutant cells, cAMP HTRF, 30 min. Potency, µM (highest dose often 76.9 µM), actives largely listed as activators. 0.13% of 340,000 active. AID 624287; active = well fitted activation curve with a large enough effect; inconclusive = small, poorly fitted or top-dose-only effect, or another doubt; inactive = no such curve, though single readings can be large or run the other way; cell line not stated here;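 also: phosphodiesterase inhibitor Ro 20-1724 added with compounds to block cAMP breakdown; nearly all actives have a fitted effect of over 60% in size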
#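 Cells stably selected in G418 were plated at 2000/well, grown 16-24 hr, then given compounds in DMSO with the PDE inhibitor […] (300 uM solution added) for 30 min at 37C; cAMP was read by HTRF.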
# gsp antagonist: gsp mutant antagonism | gsp-mutant cells, cAMP HTRF, 30 min | Potency, µM (top dose mostly 76.9 µM), actives largely listed as inhibitors | 0.4% of 340,000 active | AID 624288; calls by dose curve; cell line not stated here;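 also: intracellular cAMP measured with PDE inhibitor Ro 20-1724 present during compound exposure; nearly all actives have a fitted effect of over 65% in size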
#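 HTRF cAMP measurement after 30 min RT detection following 30 min, 37C compound treatment alongside […] (added as 300 uM solution) in G418-selected cells seeded at 2000/well and grown 16–24 h.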
# RXFP1 ag: agonists of human relaxin receptor RXFP1 | Q9HBX9 | HEK293T-RXFP1 cAMP TR-FRET, 30 min; response scale: percent of porcine relaxin response, buffer zero | Potency, µM (highest dose often 57.5 µM), most hits filed as activators | 0.3% of 370,000 active | AID 2676; active = well fitted activation curve with a large enough effect; inconclusive = small, poorly fitted or top-dose-only effect; also: nearly all actives have a fitted effect of over 60% in size
# Target sequence (Q9HBX9 whole entry, looked up): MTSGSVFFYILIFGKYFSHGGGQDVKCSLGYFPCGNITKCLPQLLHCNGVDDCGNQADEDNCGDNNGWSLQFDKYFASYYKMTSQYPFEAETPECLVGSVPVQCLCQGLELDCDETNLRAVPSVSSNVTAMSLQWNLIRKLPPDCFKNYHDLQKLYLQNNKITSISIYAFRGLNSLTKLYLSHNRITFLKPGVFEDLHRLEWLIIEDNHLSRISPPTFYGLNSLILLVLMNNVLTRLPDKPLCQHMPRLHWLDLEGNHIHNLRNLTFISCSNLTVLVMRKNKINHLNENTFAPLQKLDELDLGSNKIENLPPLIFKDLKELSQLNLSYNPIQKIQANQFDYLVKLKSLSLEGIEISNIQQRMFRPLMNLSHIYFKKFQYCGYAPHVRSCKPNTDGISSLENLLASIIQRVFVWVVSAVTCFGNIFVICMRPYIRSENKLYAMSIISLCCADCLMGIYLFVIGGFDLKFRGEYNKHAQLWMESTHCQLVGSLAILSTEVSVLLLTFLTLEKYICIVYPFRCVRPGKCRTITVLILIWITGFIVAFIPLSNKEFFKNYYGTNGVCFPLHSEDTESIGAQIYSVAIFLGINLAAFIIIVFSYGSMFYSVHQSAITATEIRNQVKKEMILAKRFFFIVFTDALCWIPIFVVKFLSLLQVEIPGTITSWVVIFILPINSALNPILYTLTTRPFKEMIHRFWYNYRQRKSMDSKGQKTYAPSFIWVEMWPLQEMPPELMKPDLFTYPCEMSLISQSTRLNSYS
#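 HEK293 cells stably expressing RXFP1, treated 30 min at 37C with compounds plus PDE4 inhibitor Ro 20174; cAMP measured by HTRF TR-FRET. Normalized to buffer and 29 nM porcine relaxin; EC50 by Hill fit.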
# RXFP1 antagonist: antagonists of human relaxin receptor RXFP1; Q9HBX9; HEK293-RXFP1, relaxin-stimulated cAMP HTRF, 30 min; stronger effect = lower value; activity change, negative = inhibition, % at 57.5 µM; 0.59% of 350,000 active;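 active = activity change of -60% or lower, but not beyond a set lower limit; inconclusive = change between -60% and -40%, or beyond the set limit; inactive = change above -40%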
# Hits are given with their value; . = inactive; ? = inconclusive; / = no result given; ! = repeats disagree; [ ] = dose if it differs, or a comment.
SMILES,gsp ag,gsp antagonist,RXFP1 ag,RXFP1 antagonist
O=C(CCS(=O)(=O)c1ccccc1)Nc1cccc(-c2nc3ccccc3s2)c1,.,40µM,.,?
CC(=O)c1sc(C(C)(C)C)cc1NC(=O)/C=C/C(=O)O,.,.,.,.
COc1cccc(-c2nc(SCC(=O)Nc3nc(-c4ccccc4)c(C)s3)[nH]c(=O)c2C#N)c1,.[15.4 µM],.,.,-71
Cc1nn(-c2ccc(N3CCOCC3)nn2)c(C)c1CCC(=O)NCc1ccc(OC(C)C)cc1,/,/,.,/
Cc1ccc(-c2noc(-c3ccc(N4CCCCC4C)c([N+](=O)[O-])c3)n2)cc1 (centres undefined),/,/,.,/
CCOc1ccc2nc(NC(=O)CSc3nc(-c4ccccc4)c(C#N)c(=O)[nH]3)sc2c1,.[15.4 µM],.,?,.
O=C1c2cccnc2C(=O)N1Cc1ccc(F)cc1S(=O)(=O)NCc1ccco1,?,.,25µM,.
Cc1nc2sc3c(=O)[nH]nnc3c2c(C)c1Br,?,50µM,.,.
Cc1[nH]n(-c2ccccc2)c(=O)c1/C=C1/C=c2ccccc2=N1,.[15.4 µM],.,.,.
O=C(c1ccccc1F)N1c2ncnn2C2(CCCCC2)[C@@H]2CCCC[C@@H]21,/,/,.,.
COc1ccc(/C=N/Nc2cc(C)nc3ccccc23)cc1,.,.,.,-71
CCOc1ccc(NC(=O)CSc2ncc3c(n2)-c2ccc(Cl)cc2N(Cc2ccccc2)S3(=O)=O)cc1,/,/,11µM,.
COc1ccc2[nH]c3c(N4CCN(Cc5ccc6c(c5)OCO6)CC4)ncnc3c2c1,.,40µM,.,.
COc1ccccc1C(=O)Nc1ccccc1SCc1cc(=O)c2ccccc2[nH]1,/,/,?,.
O=C(NCc1ccc(Cl)cc1)C1CCCN(c2ncnc3onc(-c4ccc(F)cc4)c23)C1 (centres undefined),/,/,.,.
C=CCNCCOCCOc1ccc(Cl)cc1C(C)(C)C,?,.,.,.
COc1cccc(N2CCN(c3cnc4ccccc4n3)CC2)c1,.[15.4 µM],45µM,.,.
CC(C)C[C@@H]1[C@H](c2ccccc2)OC(=O)N1CCCN1CCCCCC1,/,/,/,.
CC(C)c1ccc(NC(=O)CN2C(=O)COc3ccc(S(=O)(=O)Nc4ccccc4)cc32)cc1,/,/,.,/
Cc1ccccc1CN1C(=O)c2ccccc2Sc2ccc(C(=O)NC3CCCC3)cc21,/,/,.,.
O=C(CSc1ccc(-c2ccco2)nn1)Nc1ccccc1,.[15.4 µM],.,.,.
CSc1ccc(CCNC(=O)CCc2nnc3ccc(N4CCOCC4)nn23)cc1,16µM,.,.,/
Cn1c2c(c(=O)n3ncnc13)CCCC2,.[15.4 µM],.,22µM,.
COc1cccc(C(=O)Nc2ccccc2N2CCN(C(=O)c3ccccc3)CC2)c1,.,25µM,/,.
Cc1nnc2c3ccccc3c(Cl)nn12,25µM,.,?,.
SMILES,gsp ag,gsp antagonist,RXFP1 ag,RXFP1 antagonist
O=C(NCC(c1ccco1)N1CCc2ccccc21)C(=O)Nc1ccccc1 (centres undefined),.[15.4 µM],.,.,-66
O=C(CSc1nc2c(oc3ccccc32)c(=O)n1-c1ccccc1)Nc1ccc(F)c(Cl)c1,/,/,.,/
O=C(CCS(=O)(=O)c1nc(-c2cccs2)cc(C(F)(F)F)n1)Nc1ccc(Br)cc1,/,/,.,-108
COc1ccc(N(C(=O)Cn2nnc3ccccc32)C(C(=O)NCc2ccccc2)c2ccc(F)cc2)cc1 (centres undefined),/,/,.,.
Cc1nc2sccn2c(=O)c1CCN1CCC(=C(c2ccc(F)cc2)c2ccc(F)cc2)CC1,/,?,.,-67
Cc1ccc(NC(=S)N(Cc2cccc(Br)c2)CC2CCC(C(=O)O)CC2)cc1 (centres undefined),.,?,.,.
O=C(c1cccs1)N1N=C(c2ccccc2)CC1c1ccc(O)cc1 (centres undefined),.,28µM,.,?
O=C(CSc1nc2scc(-c3ccccc3)c2c(=O)[nH]1)NC1CCCCC1,/,/,.,/
Cc1cccc(NC(=O)c2cc(NC(=O)C3CCCCC3C(=O)O)ccc2N2CCCCC2)c1 (centres undefined),.,35µM,.,.
O=C(c1ccccc1F)N1c2nc(-c3ccco3)nn2C2(CCCCC2)[C@@H]2CCCC[C@@H]21,/,/,.,-65
C=CCc1cc(Cl)ccc1OCCNCCN1CCOCC1,.[15.4 µM],.,.,.
CCC(=O)N1CCN(c2ccc(NC(=O)c3cc4ccccc4o3)cc2Cl)CC1,.,20µM,.,.
COc1ccc(OCC(=O)N/N=C/c2ccncc2)cc1,.,.,.,.
O=C(NCCc1ccccc1)C(=O)NCC(c1cccnc1)N1CCN(c2ccccc2)CC1 (centres undefined),/,/,.,.
CC(C)c1nnc(NC(=O)c2nc(S(=O)(=O)Cc3ccc(F)cc3)ncc2Cl)s1,.[15.4 µM],28µM,.,?
CNc1snc(C)c1C(=O)OC(C)C(=O)Nc1ccccc1 (centres undefined),.,.,.,.
COc1ccc(NC(=O)CN(C)S(=O)(=O)c2ccc3nc(C)sc3c2)cc1Cl,/,/,.,.
Cc1ccc(Nc2cc(C)nc3ccc(C)cc23)cc1,.,.,.,-82
Cc1cccc(N2CCN(C(=O)c3ccc4c(c3)OCCO4)CC2)c1C,.[15.4 µM],.,.,.
CCc1cc2cc3c(cc2nc1SCC(=O)Nc1nccs1)OCO3,?,.,13µM,.
CCSc1nnc(NC(=O)c2nc(S(=O)(=O)Cc3ccc(F)cc3)ncc2Cl)s1,.[15.4 µM],40µM,.,?
O=C(O)c1cc(-c2cccs2)nc2ccc(F)cc12,25µM,.,?,.
CN1CCC(NCCC(c2ccc(F)cc2)c2ccc(Cl)cc2)CC1 (centres undefined),.[15.4 µM],.,.,-86
c1ccc2c(c1)CCc1ccccc1N2,/,/,/,.
Cc1cccc(C)c1N1CCN(C(=O)c2ccc3c(c2)OCO3)CC1,.[15.4 µM],.,.,-62
SMILES,gsp ag,gsp antagonist,RXFP1 ag,RXFP1 antagonist
COc1ccc(NS(=O)(=O)c2cccc(NC(=O)c3ccc(Cl)nc3)c2)cc1,.[15.4 µM],?,.,-71
CCOC(=O)N1CCN(C(=O)c2cc3cc(F)ccc3[nH]2)CC1,.[15.4 µM],.,.,.
CN(Cc1ccccc1)C(=O)c1ccccc1C(=O)O,?,.,.,.
CSc1nnc(NC(=O)c2nc(S(=O)(=O)Cc3cccc(C)c3)ncc2Cl)s1,.[15.4 µM],40µM,.,-73
CCc1nnc(NC(=O)c2nc(S(=O)(=O)Cc3ccccc3)ncc2Cl)s1,.[15.4 µM],?,.,.
Cc1ccc(Nc2nc3nonc3[nH]c2=O)cc1C,.,.,.,.

# Assay outcomes as filed in PubChem.
